# CIT2-GFP yeast = yeast TOR pathway CIT2-GFP modulation | GFP response vs DMSO, % at 10 µM | S. cerevisiae CIT2-GFP strain, flow cytometry, 3 h; 100 means same as DMSO wells | AID 2029 | actives 0.065% (n = 320,000);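 active = GFP response relative to DMSO above a set limit, near the screen mean plus 3 SD, cut at about 150% in these data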;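 also: ratio of well median GFP fluorescence to mean of DMSO wells on the plate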
# MEP2-GFP yeast = alters MEP2-GFP fluorescence in TOR pathway yeast screen; S. cerevisiae MEP2-GFP strain, flow cytometry GFP, 3 h; 100% = DMSO control level; GFP response vs DMSO, % at 10 µM; actives 0.51% (n = 330,000);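 active = GFP response versus DMSO above a set limit, roughly screen mean plus 3 SD, cut at about 180% in these data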;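 also: median GFP fluorescence of the barcode-gated MEP2-GFP cells per well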
# RPL19A TOR yeast = yeast TOR pathway RPL19A-GFP modulation | S. cerevisiae RPL19A-GFP strain, flow cytometry, 3 h; stronger effect = lower value | percent response vs DMSO, % at 10 µM | actives 0.3% (n = 330,000) | AID 2025;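 active = percent response vs DMSO below 50%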;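 also: median channel GFP fluorescence of the barcoded RPL19A-GFP strain; ratio of sample median GFP to plate DMSO average so 100% = DMSO; lower means less RPL19A-GFP as with rapamycin TOR inhibition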
# AGP1 TOR yeast = modulators of TOR pathway AGP1-GFP in S. cerevisiae. actives 0.02% (n = 320,000). S. cerevisiae AGP1-GFP multiplex flow cytometry, 3 h; GFP as percent of DMSO wells. GFP response vs DMSO, % at 10 µM;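 active = GFP response relative to DMSO above a set limit, near screen average plus 3 SD, cut at about 150% in these data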;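 also: median GFP channel fluorescence of the gated AGP1 strain per well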
# LAP4 TOR yeast = modulators of TOR pathway LAP4-GFP in S. cerevisiae; S. cerevisiae LAP4-GFP multiplex, flow cytometry GFP, 3 h; median GFP as percent of DMSO wells; GFP response vs DMSO, % at 10 µM; actives 0.34% (n = 320,000); AID 2023;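 active = GFP response vs DMSO above a set limit, about the screen mean plus 3 SD, cut at about 150% in these data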
# LAP4-GFP pick2 = reconfirmed LAP4-GFP TOR pathway modulator in yeast | shares compounds with LAP4 TOR yeast | S. cerevisiae LAP4-GFP strain, flow cytometry GFP, 3 h | GFP response vs DMSO, % at 10 µM | actives 20% (n = 590);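 active = GFP signal as percent of the solvent control above about 150%, meaning raised reporter expression, limit read from the data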;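 also: ratio of well median GFP fluorescence to plate DMSO mean so 100% = DMSO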
# MEP2-GFP pick2 = second confirmation of modulators of TOR reporter MEP2-GFP in yeast; GFP response vs DMSO, % at 10 µM; actives 10% (n = 590); shares compounds with LAP4 TOR yeast; AID 2622; S. cerevisiae MEP2-GFP strain, flow cytometry GFP, 3 h;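 active = GFP signal above 150% of the solvent control wells, that is a rise of more than half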;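 also: median channel GFP fluorescence of all gated yeast cells per well; ratio of median GFP to plate DMSO average so 100% = DMSO level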
# RPL19A-GFP pick2 = second confirmation of modulators of TOR reporter RPL19A-GFP in yeast; shares compounds with LAP4 TOR yeast; S. cerevisiae RPL19A-GFP strain, flow cytometry GFP, 3 h; stronger effect = lower value; 100% means same as DMSO wells; GFP response vs DMSO, % at 10 µM; actives 3% (n = 590);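 active = under 65% GFP response relative to DMSO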;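 also: median GFP channel fluorescence per well over the all cells gate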
# CIT2 GFP CP2 = yeast CIT2-GFP TOR reporter modulation, second cherry pick | AID 2624 | shares compounds with LAP4 TOR yeast | S. cerevisiae CIT2-GFP strain, flow cytometry GFP, 3 h; DMSO control wells read 100% | GFP response vs DMSO, % at 10 µM | actives 8% (n = 590);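 active = GFP response vs DMSO above about 150%, limit read from the data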;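 also: median green fluorescence per well over all gated yeast cells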
# AGP1 GFP CP2 = second confirmation of modulators of TOR reporter AGP1-GFP in yeast. AID 2643. S. cerevisiae AGP1-GFP strain, flow cytometry GFP, 3 h. shares compounds with LAP4 TOR yeast. 590 tested, under 10 active. percent response vs DMSO, % at 10 µM;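 active = over 150 percent of DMSO response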;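 also: median GFP channel fluorescence over all cells without mother daughter split; sample median GFP divided by mean DMSO control so 100% equals DMSO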
# Yeast autofluor = counter-screen for compound autofluorescence in yeast s288c cells; shares compounds with LAP4 TOR yeast; S. cerevisiae s288c, 520 nm autofluorescence, flow cytometry, 3 h; stronger effect = higher value; zero means same as solvent-only cells; fluorescence change (kMESF span) at 33 µM; 610 tested, under 10 active;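 active = fluorescence span over the dose series, or activity score, above about 33, limit read from the data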
# Starred values were filed as active, the others as inactive; / = not tested or not shown. This is a sample that favours compounds with a hit; in the whole collection about 0.89% have one here.
SMILES,CIT2-GFP yeast,MEP2-GFP yeast,RPL19A TOR yeast,AGP1 TOR yeast,LAP4 TOR yeast,Yeast autofluor,others
COC(=O)CCN(C(=O)C1C2CC3CC(C2)CC1C3)c1ccccn1 (stereo unspecified),96.0,93.4,95.1,106.8,154.0*,/,LAP4-GFP pick2=111.2;MEP2-GFP pick2=125.8;RPL19A-GFP pick2=100.8;CIT2 GFP CP2=122.4;AGP1 GFP CP2=102.0
O=C(N[C@@H](Cc1ccccc1)C(=O)CCl)OCc1ccccc1,60.8,87.6,99.5,76.7,150.5*,/,LAP4-GFP pick2=140.3;MEP2-GFP pick2=103.1;RPL19A-GFP pick2=96.3;CIT2 GFP CP2=90.4;AGP1 GFP CP2=95.7
CC1=CN2C(=N)/C(=C/c3ccco3)C(=O)N=C2S1,104.0,103.4,103.9,89.2,98.8,/,
CC(=O)N(C1=C(Cl)C(=O)c2ccccc2C1=O)C1CCCCC1,67.7,68.6,8.2*,7.8,44.6,7.06,
COc1ccc(-c2cc(C(F)(F)F)nc(S(C)(=O)=O)n2)cc1,83.5,146.4,96.9,113.9,154.7*,0.62,
COc1ccc(-c2[nH]c3ccccc3c2SCCNC(=O)c2ccccc2)cc1,147.7,662.0*,66.4,140.2,216.8*,/,LAP4-GFP pick2=98.1;MEP2-GFP pick2=99.8;RPL19A-GFP pick2=100.0;CIT2 GFP CP2=97.2;AGP1 GFP CP2=99.6
CCN(CC)c1ccc(NC(=S)NC(=O)c2cccs2)cc1,96.2,104.1,90.9,90.2,107.5,/,
O=C(c1ccc([N+](=O)[O-])s1)N1CCN(c2ccccn2)CC1,101.6,105.0,105.2,110.0,103.9,/,
CCOc1ccc(-c2nc(CS(=O)(=O)CC(=O)NCc3ccc(F)cc3)c(C)o2)cc1,137.7,177.3*,85.9,138.2,181.1*,/,LAP4-GFP pick2=102.2;MEP2-GFP pick2=101.3;RPL19A-GFP pick2=97.2;CIT2 GFP CP2=101.5;AGP1 GFP CP2=101.4
CCCOc1ccc(/C=c2\sc3ncnn3c2=O)cc1,90.8,85.7,91.5,90.5,105.3,/,
O=C(Nc1cccc(-c2csc(Nc3cccc(C(F)(F)F)c3)n2)c1)c1ccccc1,106.7,100.4,102.2,92.8,140.7,/,
CC1CN(C(=O)c2cc3cc(Br)ccc3[nH]2)CC(C)O1 (stereo unspecified),103.8,111.2,110.1,104.2,109.0,/,
CCOP(=O)(OCC)C(Nc1cccc([N+](=O)[O-])c1)c1ccc(OC)cc1 (stereo unspecified),94.5,137.9,58.0,40.0,98.9,/,LAP4-GFP pick2=100.0;MEP2-GFP pick2=101.5;RPL19A-GFP pick2=101.1;CIT2 GFP CP2=108.6;AGP1 GFP CP2=102.2
CCN(CC)CCN(C(=O)c1cccc(N2C(=O)CCC2=O)c1)c1nc2cc3c(cc2s1)OCO3,109.1,100.0,95.1,103.5,107.7,/,
O=C(CN1CCCC1)Nc1cc(C(F)(F)F)ccc1Cl,102.7,98.3,93.7,101.3,96.5,/,
CC(C)(C)C1CCc2sc(-c3nnc(CCl)o3)cc2C1 (stereo unspecified),102.4,94.0,61.7,64.0,60.0,/,LAP4-GFP pick2=114.2;MEP2-GFP pick2=111.8;RPL19A-GFP pick2=99.3;CIT2 GFP CP2=119.6;AGP1 GFP CP2=88.2
CN(c1ccccc1)S(=O)(=O)c1ccc(C(=O)NNC(=O)c2ccccc2F)cc1,98.3,94.1,97.4,98.2,102.7,/,

# From PubChem BioAssay
